Data on 15 compounds can be found in PubChem BioAssay.

Experiment [1] deals with TRPC4 beta (transient receptor potential cation channel C4), mouse. Kind of experiment: activators of mouse TRPC4 channel, confirmation, cell-based, Fluo4 calcium, HEK293 TRPC4beta/mu-opioid, duplicates, 10 µM (AID 2426;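 active means fluorescence ratio normalized to control raised more than 50% in primary screen plus both repeat runs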). To be noted: Fluo4 calcium fluorescence, at 10 µM; stronger effect = higher value.
The test system of experiment [2] is transient receptor potential cation channel C4 beta (TRPC4), mouse. In words: activators of mouse TRPC4 channel, confirmation, cell-based, second round, Fluo4, HEK293 TRPC4beta/mu-opioid, 1 µM (AID 2461). To be noted: Fluo4 calcium fluorescence, at 1 µM; stronger effect = higher value.
Experiment [3] relates to TRPC4 (transient receptor potential cation channel C4 beta), mouse. In words: positive allosteric modulators of mouse TRPC4, confirmation, cell-based, second round, Fluo-4, HEK293 TRPC4beta/mu-opioid, 1 µM (AID 2554;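 active means primary screen hit whose fluorescence ratio, in both repeats, exceeds the weak agonist control mean by 3 SD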). The conditions noted are these: DAMGO EC20, Fluo-4 calcium flux, at 1 µM; stronger effect = higher value.
The subject of experiment [4] is TRPC4 beta (transient receptor potential cation channel C4), mouse. In words: positive allosteric modulators of mouse TRPC4, confirmation, cell-based, Fluo-4, HEK293 TRPC4beta/mu-opioid (AID 2555;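 active means primary screen hit whose calcium fluorescence ratio, in both repeats, exceeds the weak agonist control mean by 3 SD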). The conditions noted are these: DAMGO EC20, Fluo-4 calcium flux, at 10 µM; stronger effect = higher value. On the technique in general: Calcium flux is commonly read through the fluorescence of an indicator in the cells.

The target in experiment [5] is Short transient receptor potential channel 4 (Mus musculus) (UniProt Q9QUQ5). Kind of experiment: inhibitors of mouse TRPC4 channel, confirmation, cell-based, Fluo4, HEK293 TRPC4beta/mu-opioid (AID 2636;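 active means calcium signal cut by more than 3 SD below the full-agonist control yet still positive, in both repeats and the earlier primary screen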). The conditions noted are these: DAMGO, Fluo4 calcium flux, at 10 µM; stronger effect = higher value.
For experiment [6] the target is unchanged. Kind of experiment: inhibitors of mouse TRPC4 channel, confirmation, cell-based, second round, Fluo4, HEK293 TRPC4beta/mu-opioid, 1 µM (AID 2637;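 active means calcium signal ratio cut to more than 3 SD under the fully stimulated control mean yet still positive, in both repeats and the primary screen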;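 on inhibition: percent of integrated ratio relative to wells lacking test compound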). To be noted: Fluo4 calcium flux, DAMGO, at 1 µM; stronger effect = higher value.
The target is the same in experiment [7]. In words: mouse TRPC4 channel activators, dose response, cell-based, HEK293 TRPC4/mu-opioid, Fluo-4 calcium (AID 434937;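 active means primary screen activator hit with a dose response curve and TRPC4 channel activation at any tested dose; inactive means no activation, no dose response, or not a primary hit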).
The target is the same in experiment [8]. In words: TRPC4 positive allosteric modulators, dose response, cell-based, HEK293 TRPC4/mu-opioid, Fluo-4 calcium, EC20 DAMGO (AID 434941;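 active means earlier screen potentiator hit that boosts the TRPC4 ion channel at some dose, with a dose response; inactive means no potentiation, no dose response, or not a prior hit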;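 further: calcium entry triggered by an EC20 dose of DAMGO at the co-expressed mu-opioid receptor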).
For experiment [9], the target named is Short transient receptor potential channel 6 (Mus musculus) (UniProt Q61143). In words: inhibition of mouse TRPC6 channel, confirmation, selectivity assay for TRPC4 inhibitor project, cell-based, HEK293, membrane potential dye, duplicate (AID 434948;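 active means active in primary screen and both duplicates, each dropping signal beyond three positive-control SD with fluorescence still positive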). To be noted: HEK293 TRPC6, membrane potential dye fluorescence, at 10 µM, stimulated with maximal-effect acetylcholine; stronger effect = higher value.

Experiment [10] shares this target. In words: activation of mouse TRPC6 channel, confirmation, selectivity assay for TRPC4 activator project, cell-based, HEK293, membrane potential dye, duplicate (AID 434950;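 active means membrane potential signal rise above negative control mean plus 3 SD in both duplicates, also active in the earlier TRPC4 screen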). The conditions noted are these: HEK293 TRPC6, membrane potential fluorescence, at 10 µM; stronger effect = higher value.
Experiment [11] shares this target. In words: TRPC6 potentiation by TRPC4 potentiator hits, confirmation, selectivity assay for TRPC4 potentiator project, HEK293 cells, membrane potential dye, duplicate (AID 434952;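 active means compound raising the membrane signal above positive-control mean plus 3 SD in both repeats, and a primary screen hit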). The conditions noted are these: HEK293 TRPC6, membrane potential dye fluorescence, at 10 µM, maximal acetylcholine added after compound; stronger effect = higher value.
The target of experiment [12] is Short transient receptor potential channel 4 (Mus musculus) (UniProt Q9QUQ5). Kind of experiment: calcium flux activators in TRPC4/5HT1a cells, counter-screen for TRPC4 activator project, cell-based, second counter screen, HEK293 TRPC4/5HT1a, Fluo-4 (AID 434977;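 active means calcium signal rise above buffer-control mean plus 5 SD in both duplicates, and also a hit in the primary screen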). The conditions noted are these: Fluo-4 calcium flux, at 10 µM; stronger effect = higher value.
Experiment [13] can be described thus: calcium flux inhibitors in TRPC4/5HT1a cells, confirmation, counter-screen for TRPC4 inhibitor project, cell-based, second counter screen, HEK293 TRPC4/5HT1a, Fluo-4 (AID 434978;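 active means primary screen active whose calcium signal fell more than 3 SD beyond the full-serotonin control mean in both duplicate plates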;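 on outcome: serotonin given first at submaximal then at maximal dose after compound preincubation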). The conditions noted are these: Fluo-4 calcium flux, at 10 µM, serotonin added to trigger calcium flux; stronger effect = higher value.
For experiment [14], the system named is TRPC4 (mouse), co-expressed with 5HT1a in HEK293. In words: calcium flux potentiators in TRPC4/5HT1a cells, confirmation, counter-screen for TRPC4 potentiator project, cell-based, second counter screen, HEK293 TRPC4/5HT1a, Fluo-4 (AID 434979;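 active means signal rise over 3 SD above mean of control wells given weak agonist, in both repeats and first screen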). The conditions noted are these: Fluo-4 calcium flux, at 10 µM, serotonin added at its EC20 dose; stronger effect = higher value.

Experiment [15] can be described thus: calcium flux activation in mu-opioid HEK293 cells, confirmation, counter-screen for TRPC4 activator project, cell-based, HEK293 mu-opioid receptor line (AID 449723;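 active means hit in primary screen, with calcium signal over 5 SD above buffer well mean in both duplicates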;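 further: counter screen cells carry the mu-opioid receptor alone and lack TRPC4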). To be noted: Fluo-4 calcium fluorescence, at 10 µM; stronger effect = higher value.
Experiment [16] in a line: calcium flux enhancement in mu-opioid HEK293 cells, confirmation, counter-screen for TRPC4 allosteric potentiator project, cell-based, HEK293 mu-opioid receptor line (AID 449724;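 active means calcium signal rise more than 3 SD above the low-dose agonist control mean, in both duplicate plates and the primary screen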;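 further: HEK293 cells carrying mu-opioid receptor only with no TRPC4 channel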). To be noted: Fluo-4 calcium flux, at 10 µM, compound added before EC20 DAMGO stimulus; stronger effect = higher value.

For part of these data: Entries with a potency or affinity are not part of this list. Activity calls are given as the source filed them.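 How the source made its calls, unless noted: active means primary screen active and over 50% activation in each of two duplicate runs; inactive means the rest.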

Short transient receptor potential channel 6 (Mus musculus), sequence (Q61143 whole entry, looked up): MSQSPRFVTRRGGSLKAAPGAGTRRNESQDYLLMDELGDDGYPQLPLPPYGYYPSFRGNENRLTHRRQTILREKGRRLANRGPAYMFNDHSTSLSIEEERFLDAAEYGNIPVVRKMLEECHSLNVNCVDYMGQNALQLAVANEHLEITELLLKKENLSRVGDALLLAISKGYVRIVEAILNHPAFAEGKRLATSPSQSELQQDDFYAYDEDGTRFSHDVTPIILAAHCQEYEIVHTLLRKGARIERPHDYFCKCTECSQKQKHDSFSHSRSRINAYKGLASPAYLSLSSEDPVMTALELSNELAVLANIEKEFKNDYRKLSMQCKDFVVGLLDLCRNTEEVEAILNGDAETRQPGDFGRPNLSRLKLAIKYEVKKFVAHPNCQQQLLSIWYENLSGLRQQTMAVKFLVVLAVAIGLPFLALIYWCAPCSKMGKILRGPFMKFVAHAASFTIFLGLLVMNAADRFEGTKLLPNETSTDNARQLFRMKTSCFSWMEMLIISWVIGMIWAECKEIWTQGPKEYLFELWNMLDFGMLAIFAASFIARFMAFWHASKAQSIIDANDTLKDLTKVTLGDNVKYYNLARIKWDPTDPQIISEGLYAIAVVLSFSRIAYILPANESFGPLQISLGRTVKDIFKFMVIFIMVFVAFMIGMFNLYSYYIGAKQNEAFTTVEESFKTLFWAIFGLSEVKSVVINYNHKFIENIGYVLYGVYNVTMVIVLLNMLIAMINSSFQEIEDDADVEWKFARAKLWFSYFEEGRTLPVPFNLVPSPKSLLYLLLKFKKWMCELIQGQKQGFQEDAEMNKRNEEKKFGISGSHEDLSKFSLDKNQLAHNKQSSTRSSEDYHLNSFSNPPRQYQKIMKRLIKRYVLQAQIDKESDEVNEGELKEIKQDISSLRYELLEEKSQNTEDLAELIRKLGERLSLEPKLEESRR
Short transient receptor potential channel 4 (Mus musculus), sequence (Q9QUQ5 whole entry, looked up): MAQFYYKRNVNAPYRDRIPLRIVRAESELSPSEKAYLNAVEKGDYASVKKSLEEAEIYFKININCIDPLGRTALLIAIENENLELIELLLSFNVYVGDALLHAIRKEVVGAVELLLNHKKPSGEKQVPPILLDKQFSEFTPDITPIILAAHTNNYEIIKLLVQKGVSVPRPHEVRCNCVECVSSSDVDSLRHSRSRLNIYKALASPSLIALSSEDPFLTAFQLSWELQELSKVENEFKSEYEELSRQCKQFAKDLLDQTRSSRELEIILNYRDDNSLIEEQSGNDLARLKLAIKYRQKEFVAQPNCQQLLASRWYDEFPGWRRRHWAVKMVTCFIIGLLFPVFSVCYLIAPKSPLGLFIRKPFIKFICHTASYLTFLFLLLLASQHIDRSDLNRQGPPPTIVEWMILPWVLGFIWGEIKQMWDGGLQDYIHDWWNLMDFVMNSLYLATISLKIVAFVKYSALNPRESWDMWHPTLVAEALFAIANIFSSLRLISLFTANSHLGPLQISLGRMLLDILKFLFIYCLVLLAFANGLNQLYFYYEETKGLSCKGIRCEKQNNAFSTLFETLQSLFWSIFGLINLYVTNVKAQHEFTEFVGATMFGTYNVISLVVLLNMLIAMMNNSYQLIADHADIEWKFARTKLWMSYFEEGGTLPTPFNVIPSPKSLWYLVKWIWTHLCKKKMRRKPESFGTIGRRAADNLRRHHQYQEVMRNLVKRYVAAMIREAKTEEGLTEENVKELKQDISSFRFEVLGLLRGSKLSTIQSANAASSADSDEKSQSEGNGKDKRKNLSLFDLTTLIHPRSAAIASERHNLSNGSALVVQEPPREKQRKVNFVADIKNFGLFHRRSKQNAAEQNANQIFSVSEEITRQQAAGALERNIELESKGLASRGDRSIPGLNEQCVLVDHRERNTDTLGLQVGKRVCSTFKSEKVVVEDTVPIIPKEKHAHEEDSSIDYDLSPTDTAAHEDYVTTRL

For orientation: inhibition means the share of the control response that was lost under treatment. Turning to `Cc1nn(-c2ccccc2)c(Cl)c1CN(C(=O)CCl)c1ccc(Cl)cc1`, the outcome in experiment [1], in [2], in [3], in [4], in experiment [7] and in experiment [8] was inactive. Also, the compound was classed as inactive in experiment [9], in experiment [10], in experiment [11], in experiment [12], in experiment [14] and in experiment [15]. In experiment [16], the outcome was inactive. Also, the inhibition in experiment [5] was 93% (active); in experiment [6] it was 69% (active); in experiment [13] it was 2.77% (active).

For the compound `Cc1cc(Nc2ccc(C)c(C)c2)c2ccccc2n1`, the outcome in [1], in experiment [2], in experiment [3], in [4], in [7] and in experiment [8] was inactive. The result in [10], in experiment [11], in experiment [12], in experiment [14], in [15] and in [16] was inactive. Further, the inhibition in experiment [5] is 99% (active); in experiment [6], 42% (active); in [9], 35.5% (active); in [13], 30.8% (active).

Consider `O=C(Nc1cccc(Cl)c1)N1CCN2C(=O)c3ccccc3C12c1ccccc1` (stereo not given), for which the result in experiment [1], in experiment [2], in experiment [3], in experiment [4], in experiment [6] and in experiment [7] was inactive. Moreover, the outcome in experiment [8], in experiment [9], in experiment [10], in [11], in experiment [12] and in experiment [13] was inactive. For the same compound, the result in [14], in experiment [15] and in [16] was inactive. Further, the inhibition in [5] is 69% (active).

Take `COc1cc(CNCCc2ccc(F)cc2)ccc1OCc1ccc(Cl)nc1`: the result in experiment [1], in [2], in experiment [3], in experiment [4], in experiment [6] and in experiment [7] was inactive. Moreover, the outcome in experiment [8], in experiment [10], in experiment [11], in experiment [12], in experiment [13] and in [14] was inactive. Moreover, the result in experiment [15] and in experiment [16] was inactive. Besides, the inhibition in experiment [5] is 84% (active); in [9], 40.5% (active).

On to `O=C(O)CN1C(c2ccccc2O)Nc2ccc(Br)cc2C1c1ccccc1` (stereo not given), for which the result in experiment [1], in experiment [2], in [3], in [4], in [7] and in experiment [8] was inactive. Further, the outcome in experiment [9], in experiment [10], in [11], in experiment [12], in experiment [14] and in [15] was inactive. The outcome in experiment [16] was inactive. In addition, the inhibition was 96% (active) in experiment [5], 45% (active) in experiment [6] and 13.5% (active) in experiment [13].

Regarding `COCCn1c(SCc2cccc([N+](=O)[O-])c2)nc2ccccc2c1=O`, the outcome in experiment [1], in experiment [2], in experiment [3], in experiment [4], in experiment [7] and in experiment [8] was inactive. Moreover, the call in [9], in experiment [10], in experiment [11], in [12], in experiment [14] and in experiment [15] was inactive. In addition, in experiment [16], the outcome was inactive. Also, the figures for the inhibition in [5], in [6] and in experiment [13] were 94% (active), 45% (active) and 20.4% (active), respectively.

`CCc1ccc2nc3nc(C)cc(C)c3c(N)c2c1`: the outcome in experiment [1], in experiment [2], in experiment [3], in experiment [4], in [7] and in experiment [8] was inactive. Further, the call in [10], in [11], in experiment [12], in experiment [14], in [15] and in experiment [16] was inactive. For the same compound, the inhibition in experiment [5] is 96% (active); in experiment [6], 41% (active); in experiment [9] it was 27% (active); in experiment [13], 15.6% (active).

On to `Cc1ccc2cc(CN(CCN3CCOCC3)C(=O)NCc3ccccc3)c(=O)[nH]c2c1C`, for which the outcome in experiment [1], in experiment [2], in experiment [3], in experiment [4], in experiment [7] and in [8] was inactive. Besides, the outcome in experiment [9], in experiment [10], in [11], in experiment [12], in experiment [14] and in experiment [15] was inactive. The result in [16] was inactive. Moreover, the values for the inhibition in [5], in experiment [6] and in experiment [13] were 80% (active), 42% (active) and 34% (active), respectively.

Turning to `CC1CCc2c(sc(/N=C/N(C)C)c2C#N)C1` (stereo not given), the result in [1], in experiment [2], in experiment [3], in experiment [4], in [6] and in experiment [7] was inactive. The outcome in experiment [8], in [9], in experiment [10], in experiment [11], in [12] and in experiment [13] was inactive. In addition, the outcome in experiment [14], in experiment [15] and in [16] was inactive. Besides, the inhibition in [5] was 78% (active).

On to `Cc1cccc2cc(CN(CCCN(C)C)C(=S)NCCc3ccccc3)c(=O)[nH]c12`, for which the result in experiment [1], in experiment [2], in [3], in experiment [4], in experiment [5] and in experiment [6] was inactive. Moreover, the result in experiment [7], in [8], in experiment [9], in experiment [10], in [11] and in [12] was inactive. The outcome in experiment [13], in experiment [14], in experiment [15] and in [16] was inactive.

Take `CCC(=O)N1CCc2cc(S(=O)(=O)NCCN3CCCCC3CC)ccc21` (stereo not given): the result in experiment [1], in experiment [2], in [3], in experiment [4], in experiment [7] and in experiment [8] was inactive. For the same compound, the call in [9], in experiment [10], in [11], in [12], in experiment [14] and in experiment [15] was inactive. The result in experiment [16] was inactive. In addition, the inhibition is 94% (active) in experiment [5], 59% (active) in experiment [6] and 17.9% (active) in experiment [13].

With `CCC(O)C1CCN(Cc2cn(-c3ccc(OC)cc3)nc2-c2cccc(F)c2)CC1` (stereo not given), the outcome in experiment [1], in experiment [2], in experiment [3], in experiment [4], in [6] and in experiment [7] was inactive. Also, the result in experiment [8], in [9], in experiment [10], in experiment [11], in [12] and in experiment [13] was inactive. Further, the result in [14], in [15] and in experiment [16] was inactive. For the same compound, the inhibition in [5] was 98% (active).

Turning to `CCCCn1c2ccccc2c2nnc(SCCN3CCCCC3)nc21`, the outcome in experiment [1], in experiment [2], in experiment [3], in [4], in experiment [6] and in experiment [7] was inactive. Moreover, the result in [8], in experiment [10], in experiment [11], in experiment [12], in [14] and in [15] was inactive. Besides, the result in [16] was inactive. Besides, the values for the inhibition in experiment [5], in [9] and in experiment [13] were 84% (active), 44.5% (active) and 31.3% (active), respectively.

For the compound `OCCNCc1cc(Br)ccc1OCc1ccc(F)cc1`, the outcome in experiment [1], in experiment [2], in experiment [3], in experiment [4], in experiment [7] and in experiment [8] was inactive. The call in experiment [9], in [10], in [11], in experiment [12], in experiment [14] and in experiment [15] was inactive. Further, the result in [16] was inactive. Besides, the figures for the inhibition in experiment [5], in experiment [6] and in experiment [13] were 94% (active), 45% (active) and 21.1% (active), respectively.

For the compound `O=C(COC(=O)C1CC1)Nc1nc(-c2ccc(F)c(F)c2)cs1`, the outcome in experiment [1], in experiment [2], in [3], in experiment [4], in [6] and in experiment [7] was inactive. In addition, the result in experiment [8], in experiment [9], in experiment [10], in experiment [11], in experiment [12] and in [14] was inactive. Moreover, the outcome in [15] and in [16] was inactive. Further, the values for the inhibition in [5] and in experiment [13] were 70% (active) and 41.5% (active), respectively.
